The text below walks through data of PubChem BioAssay (EPA / NIEHS).

For test [1], the target named is Nuclear receptor subfamily 1 group I member 3 (Homo sapiens) (UniProt Q14994). Description: ATG_CAR_TRANS: Attagene TRANS-FACTORIAL HepG2 Assay for human Constitutive Androstane Receptor (CAR) (AID 2282969).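 Further: activators raise reporter mRNA above DMSO so AC50 marks induction.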 Conditions: HepG2 Attagene TRANS-FACTORIAL CAR reporter. The procedure, abridged:
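Readout is reporter mRNA induction, quantified by fluorescent primer extension and capillary electrophoresis after RT-PCR. Cells were HepG2 transiently carrying chimeric NR-Gal4 constructs with GAL4-UAS reporters, treated for 24 h; activity scored upward from DMSO.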

Test [2] deals with Estrogen receptor (Homo sapiens) (UniProt P03372). Description: ATG_ERa_TRANS: Attagene TRANS-FACTORIAL HepG2 Assay for human Estrogen Receptor alpha (ERa) (AID 2282970). The settings on record: HepG2 Attagene TRANS ERa GAL4 reporter, mRNA. In outline:
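HepG2 cells transiently transfected with multiplexed GAL4-UAS reporter units; ERa activity read via exogenous chimeric NR-Gal4 protein. After 24 hour compound exposure, reporter mRNA measured by RT-PCR with 6-FAM labelling and capillary electrophoresis; gain-of-signal fitted relative to DMSO.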

Test [3] addresses Steroid hormone receptor ERR1 (Homo sapiens) (UniProt P11474). The experiment in a line: ATG_ERRa_TRANS: Attagene TRANS-FACTORIAL HepG2 Assay for human Estrogen-Related Receptor alpha (ERRa) (AID 2282971). Conditions: HepG2 Attagene TRANS reporter, ERRa transactivation. The procedure, abridged: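 HepG2 cells transiently transfected with multiplexed GAL4-UAS reporter units reading chimeric ERRa-Gal4 activity; 24 h compound exposure. Reporter mRNA measured by RT-PCR, 6-FAM labelling, HpaI digest and capillary electrophoresis; gain of signal fitted versus DMSO baseline.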

In test [4] the target is X-box-binding protein 1 (Homo sapiens) (UniProt P17861). Description: ATG_Xbp1_CIS: Attagene CIS-FACTORIAL HepG2 Assay for human X-box Binding Protein 1 (XBP1) (AID 2282972; active means hit-call score of the fitted dose curve at least 0.9, where 1 is the maximum; inactive means score below 0.9). The settings on record: HepG2 XBP1 cis-element reporter, Attagene multiplex; actives raise or lower the signal. In outline: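 HepG2 cells transiently transfected with multiple cis-element reporter units report endogenous TF activity; 24 h exposure, then reporter mRNA measured by RT-PCR, 6-FAM labelling, HpaI digestion and capillary electrophoresis. Bidirectional fitting versus DMSO.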

Test [5] addresses Androgen receptor (Homo sapiens) (UniProt P10275). The experiment in a line: ATG_AR_TRANS: Attagene TRANS-FACTORIAL HepG2 Assay for human Androgen Receptor (AR) (AID 2282973). The settings on record: HepG2 Attagene TRANS-FACTORIAL AR reporter transcription. The procedure, abridged:
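HepG2 cells transiently transfected with multiplexed GAL4-UAS reporter units and chimeric NR-Gal4 fusion; 24 h compound exposure. Reporter mRNA measured by RT-PCR, 6-FAM labelling, HpaI digestion and capillary electrophoresis; gain-of-signal fitted relative to DMSO baseline.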

Test [6] can be described thus: ATG_M_19_TRANS: Attagene TRANS-FACTORIAL HepG2 Assay for M19 Transcription Factor (Internal Marker) (AID 2282974). The settings on record: HepG2 Attagene TRANS-FACTORIAL M19 internal marker reporter. The procedure, abridged: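 Fluorescence of 6-FAM-labelled reporter cDNA fragments, separated by capillary electrophoresis, served as the readout. These derived from HepG2 cells carrying transfected GAL4-UAS reporter units after 24 h dosing, with DMSO as negative control.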

The nature of test [7]: ATG_GAL4_TRANS: Attagene TRANS-FACTORIAL HepG2 Assay for GAL4 (Internal Marker) (AID 2282976). Conditions: HepG2 Attagene TRANS GAL4 internal marker reporter. The procedure, abridged:
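HepG2 cells transiently transfected with multiplexed GAL4-UAS reporter constructs were dosed for 24 h. Reporter mRNA was measured by RT-PCR, 6-FAM primer extension, HpaI digestion and capillary electrophoresis, and gain of signal was fitted relative to DMSO.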

Test [8] concerns the target Estrogen-related receptor gamma (Homo sapiens) (UniProt P62508). The experiment in a line: ATG_ERRg_TRANS: Attagene TRANS-FACTORIAL HepG2 Assay for human Estrogen-Related Receptor gamma (ERRg) (AID 2282977).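 Further: hits increase reporter signal over DMSO so potencies reflect activators.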 Conditions: HepG2 Attagene TRANS reporter, ERRg transactivation. In outline: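 HepG2 cells transiently transfected with multiplexed GAL4-UAS reporter units driven by chimeric NR-Gal4 proteins; 24 h exposure. Reporter mRNA quantified by RT-PCR, fluorescent labelling, HpaI digestion and capillary electrophoresis; gain of signal vs DMSO.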

Test [9] addresses Glucocorticoid receptor (Homo sapiens) (UniProt P04150). Description: ATG_GR_TRANS: Attagene TRANS-FACTORIAL HepG2 Assay for human Glucocorticoid Receptor (GR) (AID 2282978).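 Further: activators score as hits since higher reporter transcript over DMSO is fitted.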 Conditions: HepG2 Attagene TRANS GR reporter, mRNA transcription. In outline: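 Fluorescent capillary-electrophoresis quantitation of reporter mRNA is the readout, taken 24 h after dosing human HepG2 cells carrying transiently transfected GAL4-UAS reporter units activated by chimeric NR-GAL4 fusions; activity scored as induction over DMSO.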

Test [10] has as its target Bile acid receptor (Homo sapiens) (UniProt Q96RI1). Description: ATG_FXR_TRANS: Attagene TRANS-FACTORIAL HepG2 Assay for Farnesoid X Receptor (FXR) (AID 2282979).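 Further: hits raise reporter mRNA above DMSO so AC50 marks FXR activation.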 The settings on record: HepG2 Attagene TRANS FXR-GAL4 reporter transcription. The procedure, abridged: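 HepG2 cells transiently transfected with reporter constructs in which a chimeric FXR-GAL4 protein drives a GAL4-UAS reporter; 24 h compound exposure. Reporter mRNA measured by RT-PCR, FAM labelling, HpaI digestion and capillary electrophoresis; gain-of-signal versus DMSO.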

Test [11] can be described thus: ATG_M_06_TRANS: Attagene TRANS-FACTORIAL HepG2 Assay for M06 Transcription Factor (Internal Marker) (AID 2282983). Conditions: HepG2 Attagene TRANS M06 internal marker reporter. The procedure, abridged: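 HepG2 cells transiently transfected with multiplexed GAL4-UAS reporter transcription units; after 24 h compound exposure, reporter mRNA measured by RT-PCR, FAM-labelled primer extension, HpaI digestion and capillary electrophoresis. Gain-of-signal fitted versus DMSO baseline; background control readout.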

Test [12] in a line: ATG_M_32_TRANS: Attagene TRANS-FACTORIAL HepG2 Assay for M32 Transcription Factor (Internal Marker) (AID 2282984). Conditions: HepG2 Attagene TRANS M32 internal marker reporter. The procedure, abridged:
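Measures reporter mRNA induction in human HepG2 liver cells after 24 h chemical treatment. Transcripts from transiently transfected GAL4-UAS reporter units are amplified, fluorescently labelled and sized by capillary electrophoresis; gain of signal relative to DMSO.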

In test [13] the target is Nuclear receptor subfamily 4 group A member 2 (Homo sapiens) (UniProt P43354). The experiment in a line: ATG_NURR1_TRANS: Attagene TRANS-FACTORIAL HepG2 Assay for human Nuclear Receptor Related Protein 1 (NURR1) (AID 2282985). The settings on record: HepG2 Attagene TRANS reporter, mRNA readout. The procedure, abridged:
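Transient transfection of HepG2, human liver cells, with multiple GAL4-UAS reporter transcription units. Cells dosed 24 h, RNA isolated, reverse-transcribed, PCR-amplified, FAM-labelled, HpaI-digested, sized by capillary electrophoresis. DMSO served as negative control.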

The target in test [14] is Transcriptional activator Myb (Homo sapiens) (UniProt P10242). The experiment in a line: ATG_Myb_CIS: Attagene CIS-FACTORIAL HepG2 Assay for human Myeloblastosis (Myb) Proto-Oncogene Transcription Factor (AID 2282986; active means hit-call score of the fitted dose curve at least 0.9, where 1 is the maximum; inactive means score below 0.9). Conditions: HepG2 Attagene CIS-FACTORIAL Myb reporter transcription; actives raise or lower the signal. In outline:
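Reporter transcript levels, quantified by fluorescent RT-PCR and capillary electrophoresis, serve as the read-out. Transfected HepG2 cells carrying cis-promoter reporter units are dosed for 24 hours, and curves are fitted bidirectionally against DMSO controls.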

Test [15] deals with Nuclear respiratory factor 1 (Homo sapiens) (UniProt Q16656). Description: ATG_NRF1_CIS: Attagene CIS-FACTORIAL HepG2 Assay for human Nuclear Respiratory Factor 1 (NRF1) Orphan Gene (AID 2282987; active means hit-call score of the fitted dose curve at least 0.9, where 1 is the maximum; inactive means score below 0.9). The settings on record: HepG2 NRF1 cis-element reporter, Attagene multiplex; actives raise or lower the signal. In outline: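 Multiplexed cis-reporter assay, HepG2 cells, 24 h treatment. Total RNA → oligo(dT) RT → PCR with reporter-specific primers → 6-FAM primer extension → HpaI cut → CE. Bidirectional fit vs DMSO.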

A short description of test [16]: ATG_NFI_CIS: Attagene CIS-FACTORIAL HepG2 Assay for human Nuclear Factor I (NFI) (AID 2282989; active means hit-call score of the fitted dose curve at least 0.9, where 1 is the maximum; inactive means score below 0.9). The settings on record: HepG2 cis-regulatory reporter, NFI response element transcription; actives raise or lower the signal. In outline: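 Reporter transcripts were measured by RT-PCR with fluorescent primer extension and capillary electrophoresis 24 h post-treatment. HepG2 cells carried transiently transfected cis-regulated reporter constructs reporting endogenous factor activity; gain or loss fitted against DMSO baseline.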

For test [17], the target named is Myc proto-oncogene protein (Homo sapiens) (UniProt P01106). The experiment in a line: ATG_Myc_CIS: Attagene CIS-FACTORIAL HepG2 Assay for human Myelocytomatosis (Myc) Proto-Oncogene Transcription Factor (AID 2282990; active means hit-call score of the fitted dose curve at least 0.9, where 1 is the maximum; inactive means score below 0.9). Conditions: HepG2, Attagene cis-reporter transcription factor activity; actives raise or lower the signal. In outline: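 HepG2, transient MRTU transfection (cis promoters, endogenous TFs); 24 h dosing; TriZol RNA → oligo(dT) RT → PCR → 6-FAM primer extension → HpaI cut → CE. Bidirectional fit vs DMSO.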

In test [18] the target is Hepatocyte nuclear factor 4-alpha (Homo sapiens) (UniProt P41235). Description: ATG_HNF4a_TRANS: Attagene TRANS-FACTORIAL HepG2 Assay for human Hepatocyte Nuclear Factor 4 alpha (HNF4a) (AID 2282982). The settings on record: HepG2 HNF4a transactivation reporter, mRNA readout. In outline:
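Readout is fluorescent reporter-transcript fragments resolved by capillary electrophoresis after RT-PCR from HepG2 cells dosed for 24 h. Cells carried transfected GAL4-UAS reporter constructs measuring exogenous NR-GAL4 chimera activity; DMSO served as baseline.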

The target of test [19] is Oxysterols receptor LXR-alpha (Homo sapiens) (UniProt Q13133). The experiment in a line: ATG_LXRa_TRANS: Attagene TRANS-FACTORIAL HepG2 Assay for human Liver X Receptor alpha (LXRa) (AID 2282980). Conditions: HepG2 Attagene TRANS reporter, LXRa transactivation. In outline: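 HepG2 cells were transiently transfected with multiplexed reporter units driven by chimeric LXRa–GAL4 fusion proteins, then dosed for 24 h. Reporter mRNA was quantified by RT-PCR, fluorescent labelling and capillary electrophoresis; gain of signal fitted against DMSO baseline.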

In test [20] the target is Oxysterols receptor LXR-beta (Homo sapiens) (UniProt P55055). Description: ATG_LXRb_TRANS: Attagene TRANS-FACTORIAL HepG2 Assay for human Liver X Receptor beta (LXRb) (AID 2282981). The settings on record: HepG2 Attagene TRANS GAL4-LXRb reporter, mRNA. In outline:
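Transient transfection HepG2 (multiplexed RTUs, GAL4-UAS); NR-Gal4 chimera; 24 h exposure; RNA → RT-PCR → 6-FAM primer extension → HpaI → CE; increase vs DMSO.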

The structures appear in SMILES notation. Records with an inconclusive call do not appear. Active and inactive are the calls of the source. How the source made its calls, unless noted: active means hit-call score of the fitted dose curve at least 0.9, where 1 is the maximum; inconclusive means response in the unintended direction; inactive means score below 0.9.

For orientation: AC50 means the concentration at which the activity in the assay is half-maximal.

Transcriptional activator Myb (Homo sapiens), sequence (P10242 whole entry, looked up): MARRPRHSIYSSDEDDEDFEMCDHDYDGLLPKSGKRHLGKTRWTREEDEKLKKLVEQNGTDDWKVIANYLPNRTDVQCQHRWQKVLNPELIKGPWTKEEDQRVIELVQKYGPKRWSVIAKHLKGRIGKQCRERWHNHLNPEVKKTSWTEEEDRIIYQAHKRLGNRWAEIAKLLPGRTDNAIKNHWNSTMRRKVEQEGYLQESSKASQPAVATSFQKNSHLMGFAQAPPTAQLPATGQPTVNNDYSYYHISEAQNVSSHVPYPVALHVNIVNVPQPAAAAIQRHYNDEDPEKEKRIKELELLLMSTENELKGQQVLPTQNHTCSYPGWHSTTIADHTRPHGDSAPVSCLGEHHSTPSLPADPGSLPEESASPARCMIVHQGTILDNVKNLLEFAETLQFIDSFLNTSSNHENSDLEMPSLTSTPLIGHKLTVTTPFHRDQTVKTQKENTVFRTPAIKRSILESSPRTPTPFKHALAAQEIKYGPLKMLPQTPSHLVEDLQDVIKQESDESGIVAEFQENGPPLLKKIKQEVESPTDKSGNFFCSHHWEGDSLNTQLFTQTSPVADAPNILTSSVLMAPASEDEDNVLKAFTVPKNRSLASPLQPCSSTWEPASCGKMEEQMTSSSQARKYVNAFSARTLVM
Nuclear respiratory factor 1 (Homo sapiens), sequence (Q16656 whole entry, looked up): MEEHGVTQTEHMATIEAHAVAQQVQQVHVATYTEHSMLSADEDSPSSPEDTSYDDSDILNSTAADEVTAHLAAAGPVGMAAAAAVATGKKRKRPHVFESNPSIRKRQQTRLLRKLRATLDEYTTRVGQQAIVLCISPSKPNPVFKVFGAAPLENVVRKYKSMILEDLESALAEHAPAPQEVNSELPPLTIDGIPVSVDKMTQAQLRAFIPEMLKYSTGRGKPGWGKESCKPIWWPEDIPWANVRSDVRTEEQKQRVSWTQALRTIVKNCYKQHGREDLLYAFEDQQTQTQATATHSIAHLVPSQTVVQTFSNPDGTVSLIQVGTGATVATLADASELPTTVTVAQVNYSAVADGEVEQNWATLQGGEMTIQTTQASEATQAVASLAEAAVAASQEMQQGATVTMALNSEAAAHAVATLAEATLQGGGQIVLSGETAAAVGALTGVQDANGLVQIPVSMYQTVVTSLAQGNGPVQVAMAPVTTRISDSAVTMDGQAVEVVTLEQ
Estrogen receptor (Homo sapiens), sequence (P03372 whole entry, looked up, the tested form may be a part): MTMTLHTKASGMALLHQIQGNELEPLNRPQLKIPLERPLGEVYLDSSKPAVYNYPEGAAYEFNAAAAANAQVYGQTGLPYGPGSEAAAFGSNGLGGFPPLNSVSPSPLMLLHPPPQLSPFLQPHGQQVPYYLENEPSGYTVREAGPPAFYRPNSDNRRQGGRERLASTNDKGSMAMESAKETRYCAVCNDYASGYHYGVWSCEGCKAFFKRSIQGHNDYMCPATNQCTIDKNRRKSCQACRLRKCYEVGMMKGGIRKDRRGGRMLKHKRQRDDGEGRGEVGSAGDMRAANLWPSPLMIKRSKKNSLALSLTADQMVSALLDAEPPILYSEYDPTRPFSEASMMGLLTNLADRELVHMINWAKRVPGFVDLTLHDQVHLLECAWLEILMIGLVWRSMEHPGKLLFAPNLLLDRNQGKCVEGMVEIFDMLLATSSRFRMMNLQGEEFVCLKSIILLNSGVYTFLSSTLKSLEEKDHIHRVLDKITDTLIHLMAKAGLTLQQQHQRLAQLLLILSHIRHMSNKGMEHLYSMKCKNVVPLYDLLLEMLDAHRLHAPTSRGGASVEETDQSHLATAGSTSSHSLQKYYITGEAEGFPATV
Oxysterols receptor LXR-alpha (Homo sapiens), sequence (Q13133 whole entry, looked up, the tested form may be a part): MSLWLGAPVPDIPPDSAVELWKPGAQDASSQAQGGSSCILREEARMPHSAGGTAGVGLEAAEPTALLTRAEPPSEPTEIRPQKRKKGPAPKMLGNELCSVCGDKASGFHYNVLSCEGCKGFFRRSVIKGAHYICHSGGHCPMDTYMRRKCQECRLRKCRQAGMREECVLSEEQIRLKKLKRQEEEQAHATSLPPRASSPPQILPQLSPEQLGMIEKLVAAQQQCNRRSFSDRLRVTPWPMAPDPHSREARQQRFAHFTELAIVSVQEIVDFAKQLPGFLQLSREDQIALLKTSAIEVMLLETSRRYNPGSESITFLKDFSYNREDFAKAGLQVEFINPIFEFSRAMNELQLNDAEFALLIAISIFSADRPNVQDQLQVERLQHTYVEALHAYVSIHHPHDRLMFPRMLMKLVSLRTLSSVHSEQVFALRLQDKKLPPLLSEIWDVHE
Myc proto-oncogene protein (Homo sapiens), sequence (P01106 whole entry, looked up): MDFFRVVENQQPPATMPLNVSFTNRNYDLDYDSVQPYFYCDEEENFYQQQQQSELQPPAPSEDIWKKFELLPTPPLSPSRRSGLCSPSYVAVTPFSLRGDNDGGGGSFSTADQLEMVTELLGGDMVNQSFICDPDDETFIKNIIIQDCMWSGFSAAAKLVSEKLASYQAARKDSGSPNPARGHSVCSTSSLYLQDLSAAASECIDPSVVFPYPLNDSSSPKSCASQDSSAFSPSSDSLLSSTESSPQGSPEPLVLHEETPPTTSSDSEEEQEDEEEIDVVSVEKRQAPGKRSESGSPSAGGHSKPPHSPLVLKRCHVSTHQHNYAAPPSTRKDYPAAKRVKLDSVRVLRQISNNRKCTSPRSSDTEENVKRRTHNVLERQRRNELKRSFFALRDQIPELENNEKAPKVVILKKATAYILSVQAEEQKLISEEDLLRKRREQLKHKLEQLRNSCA
Glucocorticoid receptor (Homo sapiens), sequence (P04150 whole entry, looked up, the tested form may be a part): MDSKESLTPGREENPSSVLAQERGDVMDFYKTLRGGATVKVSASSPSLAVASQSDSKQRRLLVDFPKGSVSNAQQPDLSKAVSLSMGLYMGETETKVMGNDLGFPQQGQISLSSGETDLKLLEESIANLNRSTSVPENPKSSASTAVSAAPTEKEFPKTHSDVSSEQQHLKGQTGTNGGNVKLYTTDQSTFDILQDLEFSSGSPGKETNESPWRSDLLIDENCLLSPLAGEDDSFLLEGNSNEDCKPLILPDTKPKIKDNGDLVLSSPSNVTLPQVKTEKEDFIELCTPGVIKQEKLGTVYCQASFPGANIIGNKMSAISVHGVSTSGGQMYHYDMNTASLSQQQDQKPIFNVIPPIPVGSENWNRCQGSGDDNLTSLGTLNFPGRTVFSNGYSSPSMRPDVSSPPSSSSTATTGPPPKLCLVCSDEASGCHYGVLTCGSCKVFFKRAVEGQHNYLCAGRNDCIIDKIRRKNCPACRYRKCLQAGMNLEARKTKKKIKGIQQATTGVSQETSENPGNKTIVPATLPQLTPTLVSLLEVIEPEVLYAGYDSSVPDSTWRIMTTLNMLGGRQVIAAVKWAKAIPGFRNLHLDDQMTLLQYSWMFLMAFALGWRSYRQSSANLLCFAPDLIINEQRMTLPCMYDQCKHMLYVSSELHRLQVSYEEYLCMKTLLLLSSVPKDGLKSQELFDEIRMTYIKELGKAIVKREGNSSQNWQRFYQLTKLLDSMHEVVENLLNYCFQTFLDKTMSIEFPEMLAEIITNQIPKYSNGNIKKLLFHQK
X-box-binding protein 1 (Homo sapiens), sequence (P17861 whole entry, looked up): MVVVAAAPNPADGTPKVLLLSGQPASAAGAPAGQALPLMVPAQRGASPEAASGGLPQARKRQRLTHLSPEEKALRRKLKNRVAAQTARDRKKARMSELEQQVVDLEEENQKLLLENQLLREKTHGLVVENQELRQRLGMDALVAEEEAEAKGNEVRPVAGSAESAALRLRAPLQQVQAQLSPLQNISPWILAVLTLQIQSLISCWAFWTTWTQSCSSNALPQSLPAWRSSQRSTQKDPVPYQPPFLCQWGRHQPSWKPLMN
Nuclear receptor subfamily 1 group I member 3 (Homo sapiens), sequence (Q14994 whole entry, looked up, the tested form may be a part): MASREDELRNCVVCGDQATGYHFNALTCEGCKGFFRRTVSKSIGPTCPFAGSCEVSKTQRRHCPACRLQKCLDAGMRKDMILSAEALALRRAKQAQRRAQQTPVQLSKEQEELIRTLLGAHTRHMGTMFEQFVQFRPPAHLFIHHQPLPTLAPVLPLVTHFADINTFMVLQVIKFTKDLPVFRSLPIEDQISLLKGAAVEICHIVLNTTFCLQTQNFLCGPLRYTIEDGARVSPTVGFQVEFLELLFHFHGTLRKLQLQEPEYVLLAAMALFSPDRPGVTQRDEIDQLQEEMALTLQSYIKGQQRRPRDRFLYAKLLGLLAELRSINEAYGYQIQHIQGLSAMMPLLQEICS
Nuclear receptor subfamily 4 group A member 2 (Homo sapiens), sequence (P43354 whole entry, looked up, the tested form may be a part): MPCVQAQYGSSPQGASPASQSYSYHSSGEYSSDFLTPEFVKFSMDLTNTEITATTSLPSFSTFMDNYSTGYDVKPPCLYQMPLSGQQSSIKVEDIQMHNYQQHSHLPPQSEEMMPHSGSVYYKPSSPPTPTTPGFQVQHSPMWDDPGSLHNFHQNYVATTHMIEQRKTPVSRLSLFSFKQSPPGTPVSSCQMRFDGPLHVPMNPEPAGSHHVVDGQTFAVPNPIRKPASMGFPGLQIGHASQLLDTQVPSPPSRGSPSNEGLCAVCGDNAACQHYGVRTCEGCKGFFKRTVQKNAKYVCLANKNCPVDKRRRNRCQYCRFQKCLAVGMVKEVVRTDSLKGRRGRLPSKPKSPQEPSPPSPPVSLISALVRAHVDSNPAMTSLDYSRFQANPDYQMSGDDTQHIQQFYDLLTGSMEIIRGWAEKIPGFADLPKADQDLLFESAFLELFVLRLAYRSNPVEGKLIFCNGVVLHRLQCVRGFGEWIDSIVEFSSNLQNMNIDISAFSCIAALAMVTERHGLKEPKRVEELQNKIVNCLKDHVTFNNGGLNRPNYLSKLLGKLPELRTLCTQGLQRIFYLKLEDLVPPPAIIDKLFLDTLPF

With `Cc1ccc(OP(=O)(Oc2ccc(C)cc2C)Oc2ccc(C)cc2C)c(C)c1`, the outcome in test [1], in test [2], in test [3], in [4], in test [5] and in [6] was inactive. Besides, the outcome in [7], in test [8], in test [9], in test [10], in test [11] and in [12] was inactive. The call in test [13], in test [14], in [15], in [16] and in [17] was inactive.
In the case of `CCOC(=O)CCN(SN(C)C(=O)Oc1cccc2c1OC(C)(C)C2)C(C)C`, the call in [1], in test [2], in [3], in test [4], in [10] and in [18] was inactive. The result in [11], in test [12], in [14], in test [15], in [16] and in [17] was inactive. Further, the AC50 in test [13] is 157 µM (active).
Turning to `Fc1cccc(Cl)c1CCl`, the call in test [1], in test [2], in [4], in test [6], in test [9] and in [19] was inactive. The outcome in [20], in [12], in test [14], in test [15], in [16] and in test [17] was inactive.
As to `c1ccc2sc(SNC3CCCCC3)nc2c1`, the result in [1], in test [2], in [4], in [6], in [9] and in [19] was inactive. The outcome in test [12], in [13], in test [14] and in test [16] was inactive. Moreover, in [17], the half-maximal activity concentration (AC50) was 148 µM (active).
As to `CN(C1CCCCC1)C1CCCCC1`, the result in test [1], in test [2], in test [4], in test [5], in test [6] and in test [9] was inactive. Further, the call in test [19], in [12], in [14], in [15], in [16] and in test [17] was inactive.
